# Assay outcomes as filed in PubChem.
# Autophagy mod: autophagy modulation, high-content screen. MEF GFP-LC3 puncta imaging; test concentration mostly 10 µM. calls only at 10 µM (by protocol). 190,000 tested, 0.98% active. AID 463193;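 active = percentage of spot-positive cells more than 3 SD above its plate mean, without a fluorescence outlier flag or 80% toxicity; inconclusive = no clear call, values can overlap the other calls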;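 also: spot-positive cell cutoff set from DMSO-treated cells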
# L major viab: reduces viability of Leishmania major promastigotes; resazurin fluorescence viability; inhibition, % at 10 µM; 200,000 tested, 9% active; AID 1063; in the data active = inhibition above about 50%;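 also: promastigotes grown with compound for 44 hours at 28 °C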
# WT yeast gro inh: growth inhibition of WT yeast, mitochondrial fusion screen | mitochondrial fusion phenotypic screen, WT strain | inhibition, % at 10 µM | 190,000 tested, 2.1% active; in the data active = inhibition above about 58%; tested in S. cerevisiae
# INS promoter inh: TRM-6 insulin promoter activity inhibition; 130,000 tested, 0.9% active; inhibition, % at 2 µM; AID 1273; TRM-6 cells (human fetal islet line), insulin promoter-eGFP reporter, imaging; reporter expression induced with tamoxifen;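 active = inhibition above the mean plus 3 SD, with well images judged a real hit on visual review, cut at about 60% in these data, passing the limit was not always enough; inconclusive = inhibition over the cutoff but images rejected on review; inactive = inhibition not above the cutoff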
# Insulin prom up: MIN6 insulin promoter up-regulation. z-score at 5 µM. MIN6 insulin promoter-GFP reporter, high-content imaging; active compounds read high. 190,000 tested, 0.3% active. AID 1625;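 active = z-score above 3 at 5 µM with at least 500 cells counted in the well; inconclusive = wells under 500 cells, flagged as cytotoxic or low count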
# * = called active by the depositor; i = inactive; u = inconclusive; x = not tested or not shown; + = active, no number. Rows were chosen to be rich in hits. Some 11% of all compounds tested hit in one or more screens of this group.
SMILES,Autophagy mod,L major viab,WT yeast gro inh,INS promoter inh,Insulin prom up
CCOC(=O)C1=C(C)NC(C)=C(C(=O)OC)C1c1cccc(Cl)c1Cl (centres undefined),i,13,64*,5,x
O=C(NC(=S)N1CCN(c2c(Cl)cccc2[N+](=O)[O-])CC1)c1cccs1,i,4,78*,-4,0.34
CCCCCCC1/C(=N/O)CCC1C(=O)OC (centres undefined),i,-8,4,63,-1.2
Cc1c(C(=O)NCc2ccc3c(c2)OCO3)oc2ccc(Br)cc12,i,-5,62*,19,-0.55
CC(=O)Nc1c(C#N)c(C(C)(C)C)cn1C,i,-4,-15,-2,-0.09
COc1ccc2[nH]c(=O)c(CN(Cc3cccnc3)Cc3nnnn3CC3CCCO3)cc2c1 (centres undefined),x,x,x,x,-0.27
CC1(C)CC(/C=C/c2ccccc2)=Nc2ccccc2N1,x,x,x,x,-0.44
Cc1ccc(S(=O)(=O)N2CCC(C(=O)N[C@@H](Cc3ccccc3)C(=O)O)CC2)cc1,i,54*,-9,47,0.28
O=[N+]([O-])c1ccc(/C=N/NC(=S)Nc2ccccc2)o1,i,50*,3,-9,1.3
CC(C)c1ccccc1-n1c(SCC(=O)c2ccc3c(c2)NC(=O)CO3)nc2ccccc2c1=O,i,67*,42,12,-1.2
COc1cc2c(C(=O)N3CCOCC3)c(CSc3ccccc3)n(C)c2cc1Br,i,47,60*,-100,-0.89
CN(C)S(=O)(=O)c1ccc(N2CCCC2)c(C(=O)Nc2ccc(N3CCOCC3)cc2)c1,i,10,-9,35,0.25
COc1cc(/C=C2/NC(=O)N(Cc3ccccc3F)C2=O)ccc1Oc1ccc([N+](=O)[O-])cn1,i,80*,-3,39,0.26
CCOC(=O)C1=C(C)NC(SC)=C(C#N)C1CC(C)C (centres undefined),x,x,x,x,-0.02
Cc1ccc(C2CC(=O)NC(SCc3ccccc3)=C2C#N)o1 (centres undefined),i,18,2,x,3.4*
c1ccc(CN2CCOCC2)cc1,i,-5,-21,9,-0.92
O=C(Nc1cc(S(=O)(=O)N2CCOCC2)ccc1N1CCOCC1)c1ccc(Cl)nc1,x,x,x,x,-0.8
Cc1ccc(C)c(CSc2ccc3nnc(-c4ccccn4)n3n2)c1,i,21,16,x,-0.85
CC(C)[C@H](NC(=O)c1ccc(C(C)(C)C)cc1)C(=O)Nc1nnc(C2CC2)s1,i,84*,-5,5,0.3
Cc1ccc(CN2C(=O)c3ccccc3NC23CCN(Cc2ccccc2)CC3)cc1,+,96*,9,-71,-0.05
COc1ccc(CC(=O)OCC(=O)NC(=O)NC23CC4CC(CC(C4)C2)C3)cc1,i,1,34,-19,0.07
COc1cccc(C(=O)Nc2ccc(N3CCN(Cc4ccccc4)CC3)cc2)c1,i,1,29,-17,x
COc1cc(CNC(C)(C)CO)cc(Br)c1OCc1ccc(Cl)cc1,i,98*,41,14,-0.5
CSCCC(NC(=O)c1ccoc1C)C(=O)O (centres undefined),i,65*,-18,x,0.99
CC(=N)c1c(O)c2ccccc2oc1=O,x,x,x,x,-0.39
SMILES,Autophagy mod,L major viab,WT yeast gro inh,INS promoter inh,Insulin prom up
Cc1ccccc1-c1nnc(SCc2ccc(F)cc2)o1,i,-3,60*,49,0.36
COCCCN(C(=O)Nc1ccccc1)C(C)c1ccncc1 (centres undefined),i,-7,7,x,-0.73
CC(C)Cc1nc2c(nnn2Cc2ccccc2F)c(=O)[nH]1,x,x,x,x,-0.15
Cc1ccccc1CNc1ccc(C(CC(N)=O)NC(=O)c2ccccc2)cc1[N+](=O)[O-] (centres undefined),x,x,x,x,-0.6
COc1ccc(S(=O)(=O)Nc2cc3c4c(oc3c3ccccc23)CCCC4=O)cc1,i,19,12,43,0.67
O=C(c1cnsn1)N1CCC(CO)(Cc2cccc(F)c2)CC1,i,-4,11,x,x
COc1ccccc1N1CCN(C(=O)c2ccc3[nH]c4c(c3c2)CCCC4)CC1,i,9,39,-10,0.73
CCn1c(N2CCN(S(=O)(=O)CC)CC2)nc2ccccc21,i,-10,-11,-42,x
COc1cccc(N2CCN(C(=O)CCCCCNc3nc(=S)[nH]c4ccccc34)CC2)c1,i,74*,15,-6,-1.8
COc1cccc(-n2c(SCC(=O)Nc3cc(C)on3)nc3ccccc3c2=O)c1,i,2,-3,3,0.13
Cc1ccc2c(CN3CCN(S(=O)(=O)/C=C/c4ccccc4)CC3)cc(=O)oc2c1,i,22,3,-100,-0.31
CSc1cccc(NC(=S)N(CCCN2CCC(C)CC2)Cc2cccs2)c1,i,61*,14,-13,-0.03
Cc1ccc(S(=O)(=O)Nc2cccc3ncccc23)s1,i,100*,71*,x,-0.04
